Source: the supplement of paper PMC4466140

Molecular target: AgAbp1
Assay: SPOT peptide array binding signal intensity (averaged, normalized) (arbitrary units (background-subtracted, floor 0; scale differs between SH3 domains)); higher = stronger binding of the SH3 domain to the peptide
How it was run: (§1)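 Cellulose membranes carried synthetic 15-mer peptides with cysteines swapped for serines. These were incubated overnight at 4°C with 10 μg/ml of GST-fused SH3 domains from four yeast species in TBS-based blocking buffer. Binding signal, detected with anti-GST antibody and quantified in Genespotter, is the normalized, background-subtracted spot intensity averaged over replicates, in arbitrary units specific to each domain.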

Binder	SPOT peptide array binding signal intensity
NPNRRAPRRPLSTQH	134

Molecular target: AgBbc1
Assay: as above
How it was run: as §1

Binder	SPOT peptide array binding signal intensity
NPNRRAPRRPLSTQH	248

Molecular target: AgBem1-D1
Assay: as above
How it was run: as §1

Binder	SPOT peptide array binding signal intensity
NPNRRAPRRPLSTQH	136

Molecular target: AgBzz1-D1
Assay: as above
How it was run: as §1

Binder	SPOT peptide array binding signal intensity
NPNRRAPRRPLSTQH	18.5

Molecular target: AgBzz1-D2
Assay: as above
How it was run: as §1

Binder	SPOT peptide array binding signal intensity
NPNRRAPRRPLSTQH	96

Molecular target: AgCyk3
Assay: as above
How it was run: as §1

Binder	SPOT peptide array binding signal intensity
NPNRRAPRRPLSTQH	1

Molecular target: AgFus1
Assay: as above
How it was run: as §1

Binder	SPOT peptide array binding signal intensity
NPNRRAPRRPLSTQH	492

Molecular target: AgHof1
Assay: as above
How it was run: as §1

Binder	SPOT peptide array binding signal intensity
NPNRRAPRRPLSTQH	37.8

Molecular target: AgHse1
Assay: as above
How it was run: as §1

Binder	SPOT peptide array binding signal intensity
NPNRRAPRRPLSTQH	1700

Molecular target: AgLsb1
Assay: as above
How it was run: as §1

Binder	SPOT peptide array binding signal intensity
NPNRRAPRRPLSTQH	9.75

Molecular target: AgLsb4
Assay: as above
How it was run: as §1

Binder	SPOT peptide array binding signal intensity
NPNRRAPRRPLSTQH	110

Molecular target: AgMyo5
Assay: as above
How it was run: as §1

Binder	SPOT peptide array binding signal intensity
NPNRRAPRRPLSTQH	1.5

Molecular target: AgNbp2
Assay: as above
How it was run: as §1

Binder	SPOT peptide array binding signal intensity
NPNRRAPRRPLSTQH	1950

Molecular target: AgRvs167
Assay: as above
How it was run: as §1

Binder	SPOT peptide array binding signal intensity
NPNRRAPRRPLSTQH	≤ 0

Molecular target: AgSho1
Assay: as above
How it was run: as §1

Binder	SPOT peptide array binding signal intensity
NPNRRAPRRPLSTQH	100

Molecular target: AgSla1-D1-D2
Assay: as above
How it was run: as §1

Binder	SPOT peptide array binding signal intensity
NPNRRAPRRPLSTQH	484

Molecular target: AgSla1-D3
Assay: as above
How it was run: as §1

Binder	SPOT peptide array binding signal intensity
NPNRRAPRRPLSTQH	18

Molecular target: CaAbp1-D1
Assay: as above
How it was run: as §1

Binder	SPOT peptide array binding signal intensity
NPNRRAPRRPLSTQH	660

Molecular target: CaAbp1-D2
Assay: as above
How it was run: as §1

Binder	SPOT peptide array binding signal intensity
NPNRRAPRRPLSTQH	806

Molecular target: CaBbc1
Assay: as above
How it was run: as §1

Binder	SPOT peptide array binding signal intensity
NPNRRAPRRPLSTQH	1050

Molecular target: CaBem1-D1
Assay: as above
How it was run: as §1

Binder	SPOT peptide array binding signal intensity
NPNRRAPRRPLSTQH	184

Molecular target: CaBzz1-D1
Assay: as above
How it was run: as §1

Binder	SPOT peptide array binding signal intensity
NPNRRAPRRPLSTQH	90

Molecular target: CaBzz1-D2
Assay: as above
How it was run: as §1

Binder	SPOT peptide array binding signal intensity
NPNRRAPRRPLSTQH	104

Molecular target: CaCyk3
Assay: as above
How it was run: as §1

Binder	SPOT peptide array binding signal intensity
NPNRRAPRRPLSTQH	189

Molecular target: CaFus1
Assay: as above
How it was run: as §1

Binder	SPOT peptide array binding signal intensity
NPNRRAPRRPLSTQH	374

Molecular target: CaHof1
Assay: as above
How it was run: as §1

Binder	SPOT peptide array binding signal intensity
NPNRRAPRRPLSTQH	≤ 0

Molecular target: CaHse1
Assay: as above
How it was run: as §1

Binder	SPOT peptide array binding signal intensity
NPNRRAPRRPLSTQH	108

Molecular target: CaLsb1
Assay: as above
How it was run: as §1

Binder	SPOT peptide array binding signal intensity
NPNRRAPRRPLSTQH	≤ 0

Molecular target: CaLsb4
Assay: as above
How it was run: as §1

Binder	SPOT peptide array binding signal intensity
NPNRRAPRRPLSTQH	330

Molecular target: CaMyo5
Assay: as above
How it was run: as §1

Binder	SPOT peptide array binding signal intensity
NPNRRAPRRPLSTQH	1.5

Molecular target: CaNbp2
Assay: as above
How it was run: as §1

Binder	SPOT peptide array binding signal intensity
NPNRRAPRRPLSTQH	4120

Molecular target: CaRvs167
Assay: as above
How it was run: as §1

Binder	SPOT peptide array binding signal intensity
NPNRRAPRRPLSTQH	19

Molecular target: CaRvs167-3
Assay: as above
How it was run: as §1

Binder	SPOT peptide array binding signal intensity
NPNRRAPRRPLSTQH	66

Molecular target: CaSho1
Assay: as above
How it was run: as §1

Binder	SPOT peptide array binding signal intensity
NPNRRAPRRPLSTQH	562

Molecular target: CaSla1-D1-D2
Assay: as above
How it was run: as §1

Binder	SPOT peptide array binding signal intensity
NPNRRAPRRPLSTQH	622

Molecular target: CaSla1-D3
Assay: as above
How it was run: as §1

Binder	SPOT peptide array binding signal intensity
NPNRRAPRRPLSTQH	12.2

Molecular target: ScAbp1
Assay: as above
How it was run: as §1

Binder	SPOT peptide array binding signal intensity
NPNRRAPRRPLSTQH	154
